Pf Dd2 growth = inhibitors of Plasmodium falciparum Dd2 growth; P. falciparum Dd2 growth, SYBR Green, 72 h; Potency, µM (series often up to 28.9 µM), for the others: at the highest dose activity, negative = inhibition, most hits filed as inhibitors; 120,000 tested, 4.3% active; AID 1347417; active means well fitted inhibition curve with a large enough effect;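 further: plate controls were DMSO vehicle for no effect and reference drug for full effect; nearly all actives have a fitted effect of over 65% in size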
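Infected erythrocytes (Dd2, 0.3% parasitemia, 2.5% hematocrit final) are added to compound in RPMI-1640/Albumax II medium, grown 72 h at 37C in low oxygen, then lysed with saponin/Triton-X containing SYBR Green and read by fluorescence.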
The depositor's hits bear a star; i = inactive; [ ] = dose if it differs, or a comment. Only a selection was taken, and hits are over-represented in it overall. Potency means the concentration at half of the fitted maximal effect.

SMILES	Pf Dd2 growth
COC(=O)CNC(=O)C1CCc2nnc(-c3ccc(Cl)cc3Cl)n21 (stereo not given)	-11.4%
O=C(NCCc1ccc(Cl)cc1)C1CCc2nnc(-c3ccc(Cl)nc3)n21 (stereo not given)	3.98µM*
CC(C)c1cc(NCCC(=O)NC2CCCCC2)n2nccc2n1	-24.6%
COc1ccccc1CCC(=O)NC1CCN(c2cc(C(F)(F)F)nc(C)n2)CC1	-4.9%
CC(C)n1cnnc1CC1CCCN(S(=O)(=O)c2ccc3c(c2)C(C)(C)C(=O)N3)C1 (stereo not given)	-19.3%
COc1ccc(C)cc1NC(=O)N1C[C@@H](F)C[C@H]1C(=O)N1CCCCC1	8.5%
COc1ccc(-c2ccc3c(c2)C(=O)N2CCN(C(=O)C4CCNCC4)C[C@@H]2C(=O)N3)c(OC)c1	-15.8%
Cc1nc(-c2ccc(F)cc2)n(Cc2cccc(F)c2)c(=O)c1CCO	i
CS(=O)(=O)N1CCN(C(=O)N2CCOCC2)[C@@H](C(=O)N[C@@H](CC2CCCCC2)C(N)=O)C1	-4.8%
CCC1(N2CCN(C(=O)COc3ccc(Cl)cc3C)CC2)CCN(C(=O)NC)C1 (stereo not given)	-35.0%
Cc1cc(C(=O)NCC2(COc3ccc(C(F)(F)F)cn3)C[C@@H](O)[C@@H](O)C2)n(C)n1 (stereo not given in full)	-0.4%
COc1ccc([S+](=O)([O-])c2nnn3c2nc(NCc2ccncc2)c2ccccc23)cc1	-15.0%
Cc1cc(CN(C)c2cc(C3CC(N)C3)nc(N)n2)no1 (stereo not given)	-5.4%
CCCN1C(=O)CN(C2CCCCC2)C(=O)C1c1ccc(OC)c(OC)c1 (stereo not given)	39.3%
COc1ccc(-c2noc(CCC(=O)Nc3ccc(C(F)(F)F)cc3)n2)cc1	-16.0%
O=C(Nc1ccc2c(c1)OCCO2)N1CCC(Cc2nc(-c3cccnc3)n[nH]2)C1 (stereo not given)	3.55µM*
CC1(c2ccccc2)N(Cc2ccccc2)C(=O)OC12CCN(Cc1cccnc1N)CC2 (stereo not given)	-22.1%
COc1ncc(-c2nc(-c3c(C)noc3C)cc3c2cc(C)n3CCN(C)C)cn1	14.1µM*
CCOc1ccc(Cl)cc1CN(C)c1cc(C2CC(O)C2)nc(N)n1 (stereo not given)	11.2µM*
CC(C)Cn1nc2n(c1=O)CCN(S(=O)(=O)c1cccs1)CC2	-7.4%
CCOC(=O)C1(Cc2ccccc2Cl)CCN(Cc2cccc3c2OCO3)CC1	8.91µM*
COCCNc1ncnc2c1CN(c1ccc(OC)cc1)C(=O)CN2C	23.5%
C=CCCC(CN1CCCOCC1)Oc1ccc(-c2ccccc2)nn1 (stereo not given)	14.1µM*
O=C(c1cc2ccccc2oc1=O)N1CCC2(CCCN(Cc3ccccc3F)C2)C1 (stereo not given)	-1.9%
COc1ccc(S(=O)(=O)NC[C@H]2C[C@@H]3CCN2C[C@@H]3CN2CCc3ccccc32)cc1	11.2µM*
SMILES	Pf Dd2 growth
Cc1nn2c(c1-c1ccccc1-c1ccccc1)N(Cc1cccc(O)c1)CCC2	0.794µM*
CC(Oc1ccccc1)C(=O)N1CCCC(n2cc(-c3nc(C4CC4)no3)nn2)C1 (stereo not given)	-7.8%
CNC(=O)[C@@H]1C[C@@H](O)CN1C1CCN(C(=O)c2noc(C)c2Cc2c(C)noc2C)CC1	-6.7%
Cc1cnc(C(=O)N2CCC(C3CCN(S(C)(=O)=O)CC3)C2)cn1 (stereo not given)	10.6%
COc1ccc(N2CCN(c3nc(C(=O)NCc4ccccc4C)cs3)CC2)cc1	8.91µM*
CN1Cc2cccn2CC1CNC(=O)c1cnn(C)c1 (stereo not given)	-9.7%
O=C1CC2CCCC(C1)N2C(=O)c1cncc(Br)c1	8.1%[44.1 µM]
COc1ncccc1CN1CCC2(CC1)OC(=O)N(Cc1ccccc1C#N)C2(C)c1ccccc1 (stereo not given)	4.47µM*
CCCN1C(=O)c2[nH]nc(-c3ccccc3O)c2C1c1ccc(OCc2ccccc2)c(OC)c1 (stereo not given)	10µM*
CCc1ccc(CNC(=O)CCC2CCN(C(=O)c3ccccc3)CC2)cc1	i
O=C(O)C[C@@H]1CCN(S(=O)(=O)c2ccc(Cl)cc2)C[C@@H]1CC1=NCCc2cc(F)ccc21	i
CC(=O)N1CC2(CCCN2Cc2cccnc2)Cc2ccccc21 (stereo not given)	-29.2%
CCc1noc(-c2cn(C3CCN(C(=O)c4ccc(F)cc4Cl)C3)nn2)n1 (stereo not given)	i
Cc1nn2c(c1-c1cccnc1N1CCOCC1)N(CC1CC1)CCC2	i
CCC(=O)N1Cc2ccccc2CC2(CCCN2Cc2cccnc2)C1 (stereo not given)	17.2%
Cc1nc(C2CC(O)C2)cc(N(C)Cc2ccc3c(c2)OCO3)n1 (stereo not given)	-2.5%
CCc1ccc(-c2cn3c(n2)sc2cc(C(=O)NCCC4=CCCCC4)ccc23)cc1	i
CC(C)N1CC[C@H](CO)[C@H](NC(=O)C2CC2)C1	-12.1%
Cc1nn2c(c1-c1ccccc1Oc1ccccc1)N(C(=O)c1ccc(F)cc1)CCC2	i
O=C1Nc2ccccc2CN(Cc2ccc(C(F)(F)F)cc2)C12CCNCC2	6.31µM*
Cc1cn(CC(=O)N2CCOCC(O)C2)c(=O)[nH]c1=O (stereo not given)	1.5%
O=C1NC(C(=O)NC2CCCCC2)Cn2cccc21 (stereo not given)	31.1%
O=C1Nc2ccc(-c3ccc4c(c3)OCO4)cc2C(=O)N2CCN(C(=O)c3cccs3)C[C@@H]12	12.6µM*
O=C(NCC1CCN(c2cc(-c3ccc(Cl)cc3)[nH]n2)CC1)c1ccc[nH]1	-14.7%
CCOc1cccc(CNCCCSc2nnnn2C)c1	-4.3%
SMILES	Pf Dd2 growth
O=C(O)CCC(=O)N1Cc2ccccc2CC2(CCCN2Cc2cccnc2)C1 (stereo not given)	-7.2%
COc1cc2c(cc1Oc1ccccc1)NC(=O)C21CCN(c2ncccn2)CC1	-5.8%[44.1 µM]
Cc1ccc(Cl)cc1NC(=O)Cn1nc2c(cc1=O)CCCCC2	-19.8%
COc1ccc(CC(=O)N2CC(=O)Nc3ccc(Br)cc3C2c2ccc(F)cc2)cc1 (stereo not given)	-17.6%
Cc1ccc(-c2ncc(C(=O)N(C)Cc3nc(CC(C)C)no3)c(=O)[nH]2)cc1	-1.2%
Cn1nnnc1SCCNCc1ccc(OCc2ccccc2)cc1	i
CN(C)C(=O)c1ccn2cncc2c1	38.4%[44.1 µM]
C=CCCC(CN1CCCC1)Oc1ccc(C(=O)N2CCOCC2)cn1 (stereo not given)	6.31µM*
CN(C)C1CCN(c2nccc(C3(c4ccccc4Cl)CCNCC3)n2)C1 (stereo not given)	-24.7%
O=C(NCc1ccccc1Cl)c1csc(N2CCN(c3ccc(F)cc3)CC2)n1	i
CN(C)CC(=O)N1Cc2ccccc2CC2(CCCN(C)C2)C1 (stereo not given)	-7.7%
COCCN1C(=O)CS(=O)C12CCN(S(=O)(=O)c1c(C)noc1C)CC2 (stereo not given)	13.2%
CCOC(=O)C1=CN(CC(=O)NCc2ccc(Cl)cc2)S(=O)(=O)N=C1C	34.6%
CNC(C)c1ccccc1OC (stereo not given)	-14.4%[44.1 µM]
